Test results: PubChem BioAssay (NCI)
The panel holds about 83,000 compounds, 20% with a hit somewhere; the sample as a whole holds those more often.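 Interpretation: 100, growth as untreated; towards 0, rising growth inhibition; 0, no net growth; 0 to -100, cell death. Compounds scoring below 10 were considered active.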 A number with no mark means an inactive call. The source made the active and inactive calls.

What was measured:
Test in all cases: NCI-60 one-dose screen, 48 h (100 = growth as untreated, 0 = no growth, -100 = all killed)
Settings in all cases: 10 µM unless noted
HCT-15 colon = system: HCT-15 colon
HT29 colon = system: HT29 colon
SNB-75 CNS = system: SNB-75 CNS
SNB-19 CNS = system: SNB-19 CNS
U251 CNS = system: U251 CNS
PC-3 prostate = system: PC-3 prostate
SK-MEL-5 melanoma = system: SK-MEL-5 melanoma
UACC-62 melanoma = system: UACC-62 melanoma
LOX IMVI melanoma = system: LOX IMVI melanoma
SK-MEL-28 melanoma = system: SK-MEL-28 melanoma
SK-MEL-2 melanoma = system: SK-MEL-2 melanoma
EKVX NSCLC = system: EKVX NSCLC
SN12C renal = system: SN12C renal
UO-31 renal = system: UO-31 renal
ACHN renal = system: ACHN renal
CAKI-1 renal = system: CAKI-1 renal
A498 renal = system: A498 renal
CCRF-CEM leukemia = system: CCRF-CEM leukemia
MOLT-4 leukemia = system: MOLT-4 leukemia
TK-10 renal = system: TK-10 renal

| Structure (SMILES) | growth (HCT-15 colon) | growth (HT29 colon) | growth (SNB-75 CNS) | growth (SNB-19 CNS) | growth (U251 CNS) | growth (PC-3 prostate) | growth (SK-MEL-5 melanoma) | growth (UACC-62 melanoma) | growth (LOX IMVI melanoma) | growth (SK-MEL-28 melanoma) | growth (SK-MEL-2 melanoma) | growth (EKVX NSCLC) | growth (SN12C renal) | growth (UO-31 renal) | growth (ACHN renal) | growth (CAKI-1 renal) | growth (A498 renal) | growth (CCRF-CEM leukemia) | growth (MOLT-4 leukemia) | growth (TK-10 renal) |
| --- | --- | --- | --- | --- | --- | --- | --- | --- | --- | --- | --- | --- | --- | --- | --- | --- | --- | --- | --- | --- |
| CCN1CC2=C(Nc3nc(SC)[nH]c(=O)c3C2c2cc(OC)c(OC)c(OC)c2)/C(=C/c2cc(OC)c(OC)c(OC)c2)C1 (stereo not drawn) | 104% | 99.1% | 92.2% | 91.6% | 83.8% | 92.2% | 88.6% | 90.1% | 91.1% | 104% | 117% | 87.3% | 95.9% | 106% | 87.9% | 108% | 104% | 84.7% | 82.5% |  |
| CN1CCC[C@@H]1CCO[C@](C)(c1ccccc1)c1ccc(Cl)cc1 | 62.2% | 17.3% | 52.3% | 99.5% | 64.3% | 66.2% | -100% (active) | 37.2% | 70.7% | 44.3% | 90.4% | 69.3% | 66.5% | 36.9% | 65.9% | 71% | 88.1% | 65.2% | 67.7% |  |
| O=C1NCCc2c1noc2-c1ccccc1 | 106% | 90.5% | 89.7% | 105% | 98.5% | 94.5% | 105% | 104% | 98.7% | 111% | 101% | 97.8% | 109% | 88.2% | 106% |  | 105% | 109% | 97.5% |  |
| OCc1n(Cc2ccc3ccccc3c2)cc[n+]1Cc1ccc2ccccc2c1 | 100% | 36.6% | 34.8% | 44.5% | 60% | 37.8% | -28% (active) | 12.8% | 45.4% | 24.9% | 67.7% | 83.3% | 41.7% | 83.5% | 109% |  | 72.7% | 34.2% | 47.5% |  |
| O=C(C(=O)c1cc(Br)ccc1O)c1cc(Br)ccc1O | 54% | 93.7% | 59.8% | 37.9% | 43.6% | 46.5% | 14.7% | 11.7% | 39.1% | 51.1% | 28.4% | 88.2% | 59.4% |  | 55.8% | 50% | 93.5% | 53.2% | 37.6% | 61.4% |
| CN(C)c1ccc(-c2nc3ncc(Br)cc3o2)cc1 | 115% | 110% | 103% | 91% | 100% | 83.3% | 99.8% | 87.3% | 98.4% | 120% | 92.1% | 78.4% | 98.2% |  | 99.9% | 109% | 79.8% | 77.1% | 81% | 140% |
| CCOC(=O)/C=C1/SC(=Nc2ccc(C#N)cc2)N(Cc2ccco2)C1=O | -4.1% (active) | 35% | 83.3% | 67.1% | 59.8% | 20.2% | 62.5% | 35.5% | -73.2% (active) | 38.5% | 78.5% | 74% | 52.5% | 31.6% | -78.6% (active) |  | 87% | 0.581% (active) |  |  |
| O=C1C(=O)c2c(nc3ccc(Cl)cn23)-c2ccccc21 | -100% (active) | -84.8% (active) | -87.7% (active) | -100% (active) | -100% (active) | -86.6% (active) | -100% (active) | -100% (active) | -100% (active) | -100% (active) | -90.2% (active) | -95.6% (active) | -100% (active) |  | -100% (active) | -95.4% (active) | -100% (active) | -49.6% (active) |  | -86.3% (active) |
| C[C@H](C(=O)N[C@@H](Cc1ccc(-c2ccccc2)cc1)C(=O)NC1CC(C)(C)N(C)C(C)(C)C1)c1ccc(-c2ccccc2)c(F)c1 | -81.2% (active) | -76.2% (active) | -29% (active) | -72.6% (active) | -74.7% (active) | -70.5% (active) | -94.7% (active) | -57.6% (active) | -83.8% (active) | -73% (active) | -70.9% (active) | -47.8% (active) | -59.2% (active) | -80.9% (active) | -87.8% (active) |  | -18.2% (active) | -45.9% (active) | -60.9% (active) |  |
| CSc1nc(Nc2ccc(S(=O)(=O)Nc3ccon3)cc2)c(C#N)c(-c2ccc(Cl)cc2)n1 | 87.9% | 101% | 102% | 101% | 88.2% | 109% | 97.4% | 107% | 62.3% | 118% | 99.3% | 98.5% | 108% | 86% | 90.2% | 102% | 93.3% | 6.79% (active) | -20.8% (active) |  |
| CCOC(=O)C(Br)=P(c1ccccc1)(c1ccccc1)c1ccccc1 | 102% | 106% | 118% | 114% | 87.7% | 99.9% | 87.6% | 92.8% | 101% | 107% | 98.8% | 103% | 101% |  | 104% | 82.9% | 109% | -40.7% (active) | 99.6% | 117% |
| Cc1cc2c(cc1C)[n+](Cc1ccc3ccccc3n1)cn2Cc1ccc2ccccc2n1 | 66.2% | -14.5% (active) | -1.25% (active) | 16.4% | 7.2% (active) | -7.23% (active) | -93.1% (active) | -38.1% (active) | -56.9% (active) | 10.2% | -32% (active) | 39.6% | 15.2% | 53.2% | 56.5% |  | 17.1% | 15.1% | 7.97% (active) |  |
| CCC(C)C1NC(=O)C(CCNCS(=O)(=O)O)NC(=O)C(NC(=O)C(CCNCS(=O)(=O)O)NC(=O)C(NC(=O)C(CCNCS(=O)(=O)O)NC(=O)CCCCC(C)C)C(C)O)CCNC(=O)C(C(C)O)NC(=O)C(CCNCS(=O)(=O)O)NC(=O)C(CCNCS(=O)(=O)O)NC(=O)C(C(C)CC)NC1=O (stereo not drawn) | 99.6% | 17.3% | 48.5% | 54.9% | 33.3% | 61.6% | 4.4% (active) | 47.5% | 48.8% | 49.8% | 39.9% | 83.7% | 63.6% | 75% | 94.5% | 99.4% | 88.8% |  | 66.4% |  |
| COc1ccc(-c2cc(-c3nnc(SCC(=O)Nc4ccc(C(C)=O)cc4)n3-c3ccccc3)c3ccccc3n2)cc1OC | 102% | 94.7% | 102% | 113% | 101% | 98.7% | 109% | 111% | 98.1% | 113% | 97.9% | 97.7% | 110% | 85.3% | 108% |  | 114% | 104% | 107% |  |
| COc1cnc2c(c1)C(=O)c1c-2n(CCCN2CCNCC2)c(=O)c2cc(F)ccc12 | 2.48% (active) | -42.1% (active) | -7.98% (active) | 18.3% | 2.03% (active) | 22.8% | -88.5% (active) | -0.448% (active) | -86.8% (active) | -60.5% (active) | -17.1% (active) | 18.7% | 7.67% (active) | -50.1% (active) | -78.1% (active) |  | -25.7% (active) | -1.3% (active) |  |  |
| C1=C(Cc2ccccc2)n2cnc3ncnc(c32)S1 | 71.8% | 55.7% | 45.8% | 94.1% | 78.8% | 78.2% | 86.1% | 54.5% | 9.31% (active) | 103% | 75% |  | 86.4% | 48.3% | 87.2% | 39.6% | 99.6% | 58.9% | 31.2% | 28.6% |
